In ChEMBL document CHEMBL3433997, “St. Jude Leishmania screening dataset” (2016):

What was measured:
Type in all cases: functional
[1] = molecular target: Solute carrier family 2, facilitated glucose transporter member 1 (Homo sapiens) (UniProt P11166); assay: ST_JUDE_LEISH: Cytotoxicity at 2uM final concentration against transgenic Leishmania Mexicana promastigotes LmGLUT1 that are glucose transport deficient and complemented with the human glucose transporter GLUT1. Activity is measured by DNA content using SYBR green in vitro
[2] = molecular target: Hexose transporter 1 (Plasmodium falciparum) (UniProt O97467); assay: ST_JUDE_LEISH: Cytotoxicity at 2uM final concentration against transgenic Leishmania Mexicana promastigotes LmPfHT that are glucose transport deficient and complemented with the Plasmodium falciparum hexose transporter. Activity is measured by DNA content using SYBR green in vitro
[3] = molecular target: Glucose transporter (Leishmania mexicana) (UniProt O61059); assay: ST_JUDE_LEISH: Cytotoxicity at 2uM final concentration against transgenic Leishmania Mexicana promastigotes LmGT2 that are glucose transport deficient and complemented with the L. Mexicana glucose transporter 2. Activity is measured by DNA content using SYBR green in vitro

Sequence of Solute carrier family 2, facilitated glucose transporter member 1 (Homo sapiens) (P11166 whole entry): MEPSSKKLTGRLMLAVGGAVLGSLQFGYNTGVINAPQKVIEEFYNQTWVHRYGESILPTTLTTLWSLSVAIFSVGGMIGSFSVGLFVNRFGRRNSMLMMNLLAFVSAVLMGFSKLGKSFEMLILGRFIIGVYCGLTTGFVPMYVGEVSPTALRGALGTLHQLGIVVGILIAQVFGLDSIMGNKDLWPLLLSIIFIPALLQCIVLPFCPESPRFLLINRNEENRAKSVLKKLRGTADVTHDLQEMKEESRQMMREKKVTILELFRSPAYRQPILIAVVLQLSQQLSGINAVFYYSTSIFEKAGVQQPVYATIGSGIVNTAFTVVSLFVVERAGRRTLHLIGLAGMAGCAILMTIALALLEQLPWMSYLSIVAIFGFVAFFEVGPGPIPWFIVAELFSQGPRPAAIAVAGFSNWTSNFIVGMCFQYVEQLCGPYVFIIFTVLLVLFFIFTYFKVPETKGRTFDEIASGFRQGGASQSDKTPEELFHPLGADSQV

SMILES | inhibition [1] | inhibition [2] | inhibition [3]
COC(=O)c1cccc(OCCNC2CCN(C[C@H](O)c3ccnc4ccc(OC)cc34)CC2)c1 | 0.73% | -0.34% | 0.25%
Cc1cc(OCCCNC(=N)c2ccc3ccccc3c2)c(C(C)C)cc1Cl | 2.28% | 2.39% | -0.77%
FC(F)(F)c1ccc(N2CCCN(Cc3cccc(-c4ccccc4CNCc4ccc5c(c4)OCO5)c3)CC2)nc1 | 2.61% | -2.51% | -0.04%
Nc1nc(N)c2c(Sc3ccccc3)cccc2n1 | 3.38% | 3.48% | 2.7%
C[C@@H](CC1CCCCC1)OC(=O)N(C)[C@@H]1CCN(C#N)C1 | 14.6% | 10.3% | 10.5%
CCOC(=O)c1ccc(NC(=O)Nc2cccc(-c3ccc(-c4nc5cccc(C)c5[nH]4)s3)c2)cc1 | -0.56% | 0.81% | 2.18%
O=C(NC1c2ccccc2Oc2ccccc21)c1ccccc1O | -3% | -0.11% | -0.01%
CCCC(=O)Nc1ccc(OCCCCN(CC(C)(C)C)c2ccc(C#N)c(C(F)(F)F)c2)cc1 | 1.48% | 1.02% | 0.8%
Cc1[nH]c(C)c(-c2ccc(OCc3ccc(F)cc3)nc2)c(=O)c1Br | 2.71% | 2.42% | 0.74%
CC1(C)CC(NCCCCCCCOc2ccc(OCc3ccccc3)cc2)CC(C)(C)N1 | 103% | 102% | 55.4%
Fc1ccc2[nH]c(-c3ccc(-c4ccc(CNCCN5CCNCC5)cc4)cc3)nc2c1 | -0.25% | 1.53% | 0.99%
OC(CNCc1ccco1)Cn1c2ccc(Br)cc2c2cc(Br)ccc21 (centres undefined) | 5.15% | 3.41% | 2.56%
CC(C)c1ccc(NC(=O)Nc2ccc(Cn3ncc(N4CCCNCC4)c(Cl)c3=O)cc2)cc1 | 1.52% | 1.29% | -0.56%
Cc1cccc2nc(C(=O)Nc3nc(CN4CCC(C)CC4)cs3)cn12 | -0.22% | -1.59% | 1.62%
Cc1noc(-c2ccccc2)c1CN1CCCC2(CC(C(=O)NCc3cccc(F)c3F)=NO2)C1 (centres undefined) | 0.11% | -0.09% | -0.8%
CC1(C)NC(N)=NC(=N)N1OCCCOc1cc(Cl)ccc1Cl | 13.6% | 13.5% | 13.6%
Fc1ccc2[nH]c(-c3ccc(-c4ccc(CN5CCN(CCN6CCOCC6)CC5)cc4)cc3)nc2c1 | 5.88% | 4.38% | 1.45%

SMILES | inhibition [1] | inhibition [2] | inhibition [3]
N=C(N)CCN(Cc1ccc(Cl)cc1)c1ccc(Cl)cc1 | 0.7% | 0.7% | 0.65%
CCc1c(C(=O)NC2CCC(N3CCC(c4ccccc4C)CC3)CC2)[nH]c2ccc(OC)cc12 (centres undefined) | 0.2% | -0.58% | -0.08%
O=C(Nc1cccc(CN2CCCN(Cc3ccsc3)CC2)c1)c1cc2ccccc2s1 | 1.11% | 0.58% | -0.93%
O=C(Nc1ccc(C(F)(F)F)cc1)c1cccc(S(=O)(=O)NC2CCN(CC3CCCCC3)C2)c1 (centres undefined) | 2.01% | 0.63% | 0.63%
Cc1cc(-c2cccc3c(C(=O)N4CCc5cc6nccc(N7CCCN(C)CC7)c6cc54)cccc23)cc(C)n1 | -0.39% | 1.02% | 1.14%
O=[N+]([O-])c1cc(C(c2ccc(O)c([N+](=O)[O-])c2)C(Cl)(Cl)Cl)ccc1O | 9.43% | 9.85% | 7.92%
C=CCOC(=O)N1CCC(CNCc2ccc(-c3cccc(-c4nc5cc(F)ccc5[nH]4)c3)cc2)C1 (centres undefined) | 1.77% | 2.36% | 3.88%
N=C(N)NC(=O)Nc1cc(Br)c(Br)c(Br)c1 | 3.42% | 3.17% | 1.74%
O=C(NCCCCN1CCC(c2ccc3c(c2O)CCCC3)CC1)c1ccc(NC(=O)c2ccc(Cl)cc2)cc1 | 1.7% | 2.56% | 0.97%
C=C(C)Cn1cc(C2CCN(CCN3CCC(CNC(=O)c4ccc(-c5ccc(C#N)cc5)cc4)CC3)CC2)c2ccccc21 | 7.94% | 4.28% | 5.17%
CCOC(=O)c1ccc(NC(=O)Nc2ccc(-c3ccc(-c4nc5cc(C(F)(F)F)ccc5[nH]4)cc3)cc2)cc1 | -1.59% | -0.19% | 1.54%
COc1ccc(CN2CCCN(Cc3cccc(NC(=O)c4ccc5ccccc5c4)c3)CC2)cc1 | 1.59% | 1.71% | 6.07%
COc1ccc(C(=O)Nc2ccc(-c3ccc([N+](=O)[O-])cc3)cc2)cc1CCCN(C)C | 2.83% | 3.93% | 2.45%
c1cc(CN2CCCCC2)cc(-c2ccc(-c3nc4ccccc4[nH]3)s2)c1 | 4.86% | 1.16% | -0.82%
CC1CCN(CC[C@H]2CCCN2S(=O)(=O)c2cccc(NC(=O)c3ccc(-c4ccccc4)cc3)c2)CC1 | 3.61% | 1.72% | -0.42%
O=C(Nc1cccnc1)c1cc(-c2cccnc2)nc2ccc(Cl)cc12 | 6.95% | 2.76% | 1.98%
